# Laboratory results reported in PubChem BioAssay.
# “And” between values parts separate entries of the source, which are not always exact repeats. Equal values may be shown once. The source made the active and inactive calls.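 The calls were made as follows, unless noted: active = inhibition at or above 50% relative to wild type and mutant plate controls; inactive = inhibition below 50%.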
# Experiments:
# [1] = inhibitors of TNFa-induced NFkB p65 translocation, primary screen, imaging, HUVEC, MLSMR starter and 10KST1 sets (AID 438;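 active = inhibition above 20% together with a positive visual image hit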;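 also: compound added about 3h40 before a 20 min TNFalpha stimulation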;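 as to inhibition: signal is the nuclear over cytoplasmic p65 intensity ratio per well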); conditions: HUVEC TNFa-induced p65 nuclear translocation; cell count: measured here: nuclei count (cytotoxicity indicator), at 2.08 µM; inhibition: at 2 µM, stronger effect = higher value, 0% TNFa-plus-vehicle, 100% no-TNFa wells
# [2] = inhibitors of mutant huntingtin aggregation, primary screen, imaging, exon1htt(103Q)mCFP cells, high-content imaging (AID 483;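 active = visual image review flags a hit and inhibition of aggregation exceeds 20%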;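 also: compound exposure lasted 3 days before fixation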;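 as to nuclei count: percent of the per-plate median nuclei count of sample wells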); conditions: exon1htt(103Q)mCFP cell line, aggregate imaging, at 2 µM; inhibition of aggregation: stronger effect = higher value; nuclei count: measured here: cell count, toxicity
# [3] = inhibitors of E-selectin induction by TNFa, primary screen, imaging, HUVEC, immunofluorescence, MLSMR starter and 10KST1 sets (AID 487;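 active = visually confirmed hit in the image check and inhibition above 20%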;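 as to inhibition: signal is fraction of cell area covered by stained E-selectin grains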;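 as to nuclei count: 100% = median nuclei count of all wells on the same plate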); conditions: HUVEC TNFalpha-induced E-selectin immunofluorescence imaging, at 2 µM; inhibition: stronger effect = higher value; nuclei count: measured here: cell number, toxicity
# [4] = DUSP6 inhibitors restoring Erk phosphorylation by chemical complementation, primary imaging in DUSP6-transfected HeLa (AID 609;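 active = compounds giving at least 50% inhibition in the cell-based MKP-3 phosphatase rescue imaging test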;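 as to inhibition: phospho-Erk level distribution per well compared with pooled transfected vehicle control wells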); conditions: HeLa MKP-3 transfected, phospho-Erk imaging KS statistic, at 10 µM, cells stimulated with TPA for 15 min
# [5] = target: Dual specificity protein phosphatase 6 (Homo sapiens) (UniProt Q16828); experiment: as above; conditions: HeLa MKP-3 transfected, phospho-Erk imaging KS statistic; at 10 µM; stronger effect = higher value; cells stimulated with TPA for 15 min
# Dual specificity protein phosphatase 6 (Homo sapiens), sequence (Q16828 whole entry, looked up): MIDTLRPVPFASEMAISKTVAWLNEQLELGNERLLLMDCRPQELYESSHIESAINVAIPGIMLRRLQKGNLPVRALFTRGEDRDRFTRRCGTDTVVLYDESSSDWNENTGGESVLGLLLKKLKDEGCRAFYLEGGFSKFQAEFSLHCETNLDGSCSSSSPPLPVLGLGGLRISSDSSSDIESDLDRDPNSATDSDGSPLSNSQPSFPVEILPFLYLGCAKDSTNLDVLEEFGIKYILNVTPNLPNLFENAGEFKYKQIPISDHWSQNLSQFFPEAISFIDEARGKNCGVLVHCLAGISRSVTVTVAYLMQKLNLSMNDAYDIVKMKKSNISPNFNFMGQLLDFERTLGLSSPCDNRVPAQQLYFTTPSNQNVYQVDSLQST
# [6] = target: Voltage-gated potassium channel subunit beta-2 (Rattus norvegicus) (UniProt P62483); experiment: KvBeta enzyme negative modulators, primary screen, biochemical, NADPH fluorescence (AID 622;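 active = fluorescence slope higher than the sample average by over 3 SD, cut at about -0.22 in these data, passing the limit was not always enough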;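 also: slope of raw intensity against log time taken from 70 to 1610 s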); conditions: recombinant KvBeta, 4-cyanobenzaldehyde reduction, at 10 µM, stronger effect = higher value
# Voltage-gated potassium channel subunit beta-2 (Rattus norvegicus), sequence (P62483 whole entry, looked up): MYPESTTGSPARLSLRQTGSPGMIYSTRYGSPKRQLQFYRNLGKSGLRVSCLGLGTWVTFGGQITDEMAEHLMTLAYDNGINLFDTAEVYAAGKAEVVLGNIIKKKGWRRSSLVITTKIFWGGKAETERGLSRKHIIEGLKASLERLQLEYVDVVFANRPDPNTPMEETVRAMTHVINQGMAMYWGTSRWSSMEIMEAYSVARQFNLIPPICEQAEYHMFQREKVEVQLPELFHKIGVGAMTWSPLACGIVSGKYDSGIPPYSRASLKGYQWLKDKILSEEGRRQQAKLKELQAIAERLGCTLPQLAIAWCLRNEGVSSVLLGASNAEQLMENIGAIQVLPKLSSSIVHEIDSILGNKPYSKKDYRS
# [7] = target: Voltage-gated potassium channel subunit beta-2 (Rattus norvegicus) (UniProt P62483); experiment: KvBeta positive modulators, primary screen, biochemical, NADPH fluorescence (AID 623;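 active = NADPH fluorescence slope more negative than the mean of all samples by about 3 SD, 99.7% confidence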;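 also: fluorescence intensity change per second fitted from 20 to 320 s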); conditions: Recombinant KvBeta, NADPH fluorescence decrease slope, 10 min; at 10 µM; stronger effect = lower value
# [8] = target: Alpha-2C adrenergic receptor (Homo sapiens) (UniProt P18825); experiment: modulators of alpha2C/GIRK thallium flux, primary screen, cell-based, HEK293 alpha2C/GIRK1/2 (AID 624;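 active = fluorescence slope after compound addition differing from the mean of all screened samples at 99.7% confidence, in either direction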;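 also: slope of fluorescence ratio to pre-addition baseline per second over 15 to 24 s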); conditions: thallium flux BTC fluorescence, at 10 µM, actives lie on both sides
# Alpha-2C adrenergic receptor (Homo sapiens), sequence (P18825 whole entry, looked up): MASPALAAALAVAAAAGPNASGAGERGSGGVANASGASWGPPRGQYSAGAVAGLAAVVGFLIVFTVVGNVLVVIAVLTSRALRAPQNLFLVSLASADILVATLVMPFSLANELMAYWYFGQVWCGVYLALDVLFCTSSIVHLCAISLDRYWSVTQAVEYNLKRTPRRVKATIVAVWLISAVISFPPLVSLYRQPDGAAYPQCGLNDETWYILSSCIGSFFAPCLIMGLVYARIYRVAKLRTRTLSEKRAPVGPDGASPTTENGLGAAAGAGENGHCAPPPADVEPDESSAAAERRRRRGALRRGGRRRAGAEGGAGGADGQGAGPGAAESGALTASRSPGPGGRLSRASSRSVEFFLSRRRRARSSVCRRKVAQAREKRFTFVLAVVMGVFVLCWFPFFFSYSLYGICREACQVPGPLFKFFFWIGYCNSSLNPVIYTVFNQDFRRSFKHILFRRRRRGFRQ
# [9] = inhibitors of Chlamydomonas gravitaxis, primary screen, whole organism, Chlamydomonas reinhardtii, WT vs cilia-less mutant, absorbance, 96-well (AID 463189); conditions: OD600 absorbance, 2 days, at 10 µM, stronger effect = higher value;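 also: 0% = wild type cc124 cells in DMSO and 100% = ciliumless bld1 mutant cells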
# [10] = inhibitors of Sendai virus-induced IRF3 signaling, primary screen, TLR/RLR signaling modifier project, cell-based, Sendai virus stimulus, luciferase, 10K MLSCN set (AID 602276;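 active = inhibition at or above 50% at 10 µM; inactive = inhibition below 50%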;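 also: firefly luciferase from ISG56 promoter only with Renilla not read in this screen; 0% = Sendai virus plus DMSO and 100% = medium plus DMSO without virus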); conditions: HEK293 RL24 IRF3 luciferase reporter, at 10 µM, stronger effect = higher value
# [11] = inhibitors of poly I:C-induced TLR3 signaling, primary screen, cell-based, poly I:C stimulus, luciferase, 10K MLSCN set (AID 602277;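 active = inhibition of the reporter signal at or above 50%; inactive = inhibition below 50%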); conditions: HEK293-TLR3 RL24 IRF3 luciferase reporter, at 10 µM, stronger effect = higher value
# [12] = target: Muscarinic acetylcholine receptor M4 (Homo sapiens) (UniProt P08173); experiment: compounds altering M4/GIRK thallium flux, either direction, primary screen, M4 allosteric agonist project, cell-based, HEK293 M4/GIRK, BTC-AM (AID 625;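 active = fluorescence slope after compound addition differing from the mean of all tested samples at 99.7% confidence, mostly higher but some lower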;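 also: thallium influx through GIRK channels coupled to M4 in HEK293 cells with BTC-AM dye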); conditions: at 10 µM, actives lie on both sides
# Muscarinic acetylcholine receptor M4 (Homo sapiens), sequence (P08173 whole entry, looked up): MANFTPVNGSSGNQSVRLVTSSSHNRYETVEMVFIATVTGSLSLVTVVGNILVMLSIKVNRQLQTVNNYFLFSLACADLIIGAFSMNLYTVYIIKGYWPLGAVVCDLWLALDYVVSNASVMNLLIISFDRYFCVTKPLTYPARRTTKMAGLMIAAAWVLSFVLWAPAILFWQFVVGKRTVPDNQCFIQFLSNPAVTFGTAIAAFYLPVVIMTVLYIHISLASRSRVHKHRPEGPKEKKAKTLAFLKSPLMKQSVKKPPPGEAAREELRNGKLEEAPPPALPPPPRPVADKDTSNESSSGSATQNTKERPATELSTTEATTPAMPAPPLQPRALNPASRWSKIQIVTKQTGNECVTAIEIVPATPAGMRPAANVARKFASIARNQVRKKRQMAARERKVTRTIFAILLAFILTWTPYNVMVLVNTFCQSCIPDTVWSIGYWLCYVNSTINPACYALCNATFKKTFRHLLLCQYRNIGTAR
# [13] = inhibitors of larval lipid processing in zebrafish, primary screen, whole organism, PED6 fluorescence, gall bladder and intestine (AID 686;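 active = a full or partial loss of lipid-probe fluorescence in the fish gall bladder, intestine or both, judged by eye; inactive = no fluorescence loss, or compound toxic to the fish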;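 also: larvae 5 to 7 days old with five fish per well; signal comes from phospholipase A2 cleavage of quenched PED6 carried via bile; overnight exposure to compound and PED6 before scoring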); conditions: Zebrafish larvae PED6 lipid processing, fluorescence scoring; screened at 20 µM (by protocol)
# [14] = measured here: cell density z-score
# [15] = measured here: nuclear c-Myc green intensity z-score
# [16] = measured here: nuclear pErk red intensity z-score, stronger effect = higher value
Structure (SMILES),cell count [1],inhibition [1],inhibition of aggregation [2],nuclei count [2],inhibition [3],nuclei count [3],"z-score [4, 14]","z-score [4, 15]","z-score [4, 16]",inhibition [5],fluorescence slope [6],NADPH fluorescence slope [7],slope [8],inhibition [9],inhibition [10],inhibition [11],fluorescence slope [12],outcome [13]
Cc1oc2nc(SCCCC(=O)NCCCO)nc(N)c2c1C,507,-4.5% (inactive),21.9% (inactive),90.5%,-109% (inactive),116%,0.495,0.376,-1.33,3.56% (inactive),-0.522 (inactive),-1.7e-05 (inactive),0.00668 (inactive),0.255% (inactive),12.9% (inactive),12.8% (inactive),–,–
COCCNc1oc(-c2ccc(C)cc2)nc1C#N,405,1.6% (inactive),12.5% (inactive),88.9%,-23.4% (inactive),129%,-0.898,0.297,1.87,18.2% (inactive),-0.461 (inactive),-5.9e-05 (inactive),0.00692 (inactive),4.66% (inactive),-24.8% (inactive),-85.8% (inactive),0.00552 (inactive),inactive
CN1CCN2c3ccccc3Cc3ccccc3C2C1 (configuration not stated),620,1.5% (inactive),11.1% (inactive),113%,-52% (inactive),117%,-0.186,-0.363,-0.896,19.2% (inactive),-0.574 (inactive),-3.8e-05 (inactive),0.0196 (active),15.2% (inactive) and 10.4% (inactive),12.6% (inactive),45.7% (inactive),0.0128 (active),inactive
COc1cccc(NC(=O)CC2SC(=Nc3ccccc3)NC2=O)c1 (configuration not stated),593,2.2% (inactive),32.9% (inactive),84.1%,-29.5% (inactive),132%,-0.312,-0.394,0.335,9.91% (inactive),-0.37 (inactive),-1.5e-05 (inactive),0.00453 (inactive),32.2% (inactive),-8.37% (inactive),97.6% (active),0.00596 (inactive),inactive
C=C(C)C1Cc2c(C)nn(-c3nc(C)cc(C)n3)c2C1 (configuration not stated),462,-2.7% (inactive),5% (inactive),84.7%,-50.5% (inactive),121%,0.411,1.2,0.938,1.98% (inactive),-0.396 (inactive),-3.5e-05 (inactive),0.00521 (inactive),51.6% (active),11.3% (inactive),16.4% (inactive),0.00615 (inactive),inactive
CC(=N\O)/C(CN(C)C)=N/O,593,-2.4% (inactive),-2.9% (inactive),86.5%,-11.6% (inactive),131%,0.774,-0.0101,-0.876,-0.233% (inactive),-0.49 (inactive),-6.9e-05 (inactive),0.0061 (inactive),-6.2% (inactive),-13.1% (inactive),1.97% (inactive),0.00548 (inactive),inactive
Cc1c(C2Nc3ccccc3NC3=C2C(=O)CC(C)(C)C3)cnn1C (configuration not stated),678,34.8% (active),-2% (inactive),115%,-16.2% (inactive),101%,0.508,-0.847,-0.607,14.7% (inactive),-0.548 (inactive),-2.1e-05 (inactive),0.00605 (inactive),14.4% (inactive),35.1% (inactive),99.4% (active),0.00628 (inactive),inactive
CCC1CCCCN1c1nc(-c2ccncc2)nc2ccccc12 (configuration not stated),503,0.5% (inactive),7.3% (inactive),91.9%,12.1% (inactive),126%,1.04,-0.92,0.299,14% (inactive),-0.391 (inactive),-0.000148 (inactive),0.00736 (inactive),132% (active),24.2% (inactive),30.3% (inactive),–,–
COc1ccc(CNc2oc(COc3ccccc3Cl)nc2C#N)cc1,436,-2.2% (inactive),21.3% (inactive),81.6%,-70.3% (inactive),126%,-0.4,0.197,-0.0244,3.5% (inactive),-0.551 (inactive),-9.3e-05 (inactive),0.00797 (inactive),31.6% (inactive),7.08% (inactive),6.46% (inactive),0.0036 (inactive),–
